Assay in all cases: DAPPL (digital affinity profiling via proximity ligation, sequencing); 10 mM Tris-HCl pH 7.5, 50 mM NaCl, 1 mM DTT, 4% glycerol, room temperature, 30 min; GST-TFs on glutathione beads, 16-mer random dsDNA library, 0.1% formaldehyde crosslink after washing; high values mean tight binding
One assay addresses T1, FEV (Homo sapiens, UniProt Q99581 1-238).
T1 sequence: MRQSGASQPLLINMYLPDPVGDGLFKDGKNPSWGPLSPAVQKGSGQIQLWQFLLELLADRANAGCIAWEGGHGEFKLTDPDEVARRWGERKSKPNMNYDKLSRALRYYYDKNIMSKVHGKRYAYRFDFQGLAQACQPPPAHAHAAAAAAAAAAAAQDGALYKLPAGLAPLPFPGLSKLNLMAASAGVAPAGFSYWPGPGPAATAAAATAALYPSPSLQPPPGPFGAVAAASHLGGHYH
As to conditions: protein: recombinant; tags: N-terminal GST; dsDNA, one strand shown. The gist of the method:
(§1)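 Human transcription factors carrying a GST fusion were produced in yeast, bound to glutathione beads, tagged with DNA barcodes and pooled together with a tag-only sample. Each pool was held with 200 nmole of a random double-stranded 16-mer DNA library in Tris/NaCl/DTT/glycerol buffer for 30 min at room temperature, then washed, crosslinked in 0.1% formaldehyde, proximity-ligated with BsaI/T4 ligase (1 h, 37 °C), PCR-amplified and sequenced on an Illumina NextSeq500. Binding signal is the read frequency of each hexamer for a given factor divided by its frequency in the tag-only sample.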

In a further assay the target is ETV5 (Homo sapiens, UniProt P41161 1-510). Particulars: protein: recombinant; tags: N-terminal GST; dsDNA, one strand shown. In outline:
as §1

Another assay deals with HSF1 (Homo sapiens, UniProt Q00613 1-529). As to conditions: protein: recombinant; tags: N-terminal GST; chain copies: 3; dsDNA, one strand shown. The gist of the method:
as §1

A further assay concerns the target T2, SPIC (Homo sapiens, UniProt Q8N5J4 1-248).
T2 sequence: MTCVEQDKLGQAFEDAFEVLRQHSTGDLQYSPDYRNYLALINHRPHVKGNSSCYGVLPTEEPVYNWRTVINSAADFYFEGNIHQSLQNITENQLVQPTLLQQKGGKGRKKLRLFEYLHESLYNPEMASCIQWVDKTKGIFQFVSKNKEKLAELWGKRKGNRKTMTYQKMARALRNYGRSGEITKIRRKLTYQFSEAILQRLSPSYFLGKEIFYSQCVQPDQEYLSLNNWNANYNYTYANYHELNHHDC
As to conditions: protein: recombinant; tags: N-terminal GST; dsDNA, one strand shown. The gist of the method: as §1

In a further assay the target is ELF4 (Homo sapiens, UniProt Q99607 1-663). As to conditions: protein: recombinant; tags: N-terminal GST; dsDNA, one strand shown. In outline:
as §1

In a further assay the target is T3, ELK4 (Homo sapiens, UniProt P28324-2 1-405).
T3 sequence: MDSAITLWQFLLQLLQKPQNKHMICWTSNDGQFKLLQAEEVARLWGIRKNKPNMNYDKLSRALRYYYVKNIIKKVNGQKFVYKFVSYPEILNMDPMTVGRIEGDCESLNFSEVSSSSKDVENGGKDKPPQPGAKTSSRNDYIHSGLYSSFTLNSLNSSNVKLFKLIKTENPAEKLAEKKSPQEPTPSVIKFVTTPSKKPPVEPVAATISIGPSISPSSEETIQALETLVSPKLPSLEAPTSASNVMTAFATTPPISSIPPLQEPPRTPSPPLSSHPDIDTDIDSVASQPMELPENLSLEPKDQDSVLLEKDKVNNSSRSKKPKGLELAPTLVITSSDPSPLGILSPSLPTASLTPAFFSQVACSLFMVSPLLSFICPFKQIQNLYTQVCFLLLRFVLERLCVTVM
Particulars: protein: recombinant; tags: N-terminal GST; dsDNA, one strand shown. In outline:
as §1

A further assay deals with T4, ETV2 (Homo sapiens, UniProt O00321 1-342).
T4 sequence: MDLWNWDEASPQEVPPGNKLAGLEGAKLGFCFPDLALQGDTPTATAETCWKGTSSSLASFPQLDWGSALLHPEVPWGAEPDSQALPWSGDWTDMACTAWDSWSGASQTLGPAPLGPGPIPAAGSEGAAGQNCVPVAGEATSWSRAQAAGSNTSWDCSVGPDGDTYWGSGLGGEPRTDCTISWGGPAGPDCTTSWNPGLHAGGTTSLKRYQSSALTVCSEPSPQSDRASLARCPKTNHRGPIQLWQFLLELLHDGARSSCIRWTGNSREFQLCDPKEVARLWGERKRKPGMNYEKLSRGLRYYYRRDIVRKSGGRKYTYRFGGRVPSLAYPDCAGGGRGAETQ
As to conditions: protein: recombinant; tags: N-terminal GST; dsDNA, one strand shown. The gist of the method:
as §1

The target of a further assay is T5, ELF3 (Homo sapiens, UniProt P78545 1-371).
T5 sequence: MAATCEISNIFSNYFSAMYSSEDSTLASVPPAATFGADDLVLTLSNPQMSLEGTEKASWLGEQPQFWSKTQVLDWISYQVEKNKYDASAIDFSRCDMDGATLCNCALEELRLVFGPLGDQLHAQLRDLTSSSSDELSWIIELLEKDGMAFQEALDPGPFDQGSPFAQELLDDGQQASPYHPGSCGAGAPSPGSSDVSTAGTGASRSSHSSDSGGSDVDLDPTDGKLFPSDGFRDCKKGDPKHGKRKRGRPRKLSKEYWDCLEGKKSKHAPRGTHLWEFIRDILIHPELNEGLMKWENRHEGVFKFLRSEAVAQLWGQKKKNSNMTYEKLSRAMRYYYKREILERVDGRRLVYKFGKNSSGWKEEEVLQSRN
As to conditions: protein: recombinant; tags: N-terminal GST; dsDNA, one strand shown. The gist of the method: as §1

For the next assay, the target named is CRX (Homo sapiens, UniProt O43186 1-299). Particulars: protein: recombinant; tags: N-terminal GST; dsDNA, one strand shown. In outline:
as §1

For the next assay, the target named is ETV1 (Homo sapiens, UniProt P50549 1-477). As to conditions: protein: recombinant; tags: N-terminal GST; dsDNA, one strand shown. The gist of the method: as §1
Chain of ETV1 (P50549 whole entry): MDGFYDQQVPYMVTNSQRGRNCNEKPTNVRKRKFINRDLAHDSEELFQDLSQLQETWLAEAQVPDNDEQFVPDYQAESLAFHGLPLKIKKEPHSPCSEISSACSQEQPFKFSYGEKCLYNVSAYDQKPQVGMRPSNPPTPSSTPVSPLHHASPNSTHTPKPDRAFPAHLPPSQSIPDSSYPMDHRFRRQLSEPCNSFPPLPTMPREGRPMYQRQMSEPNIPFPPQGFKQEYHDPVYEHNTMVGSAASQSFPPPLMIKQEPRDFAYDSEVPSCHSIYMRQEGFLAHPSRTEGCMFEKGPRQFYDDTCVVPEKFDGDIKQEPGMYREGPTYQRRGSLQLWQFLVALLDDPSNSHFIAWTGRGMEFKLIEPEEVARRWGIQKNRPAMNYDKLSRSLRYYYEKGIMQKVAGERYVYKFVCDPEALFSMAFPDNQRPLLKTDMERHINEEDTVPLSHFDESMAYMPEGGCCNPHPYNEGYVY
The next assay deals with T6, ERF (Homo sapiens, UniProt P50548 1-548).
T6 sequence: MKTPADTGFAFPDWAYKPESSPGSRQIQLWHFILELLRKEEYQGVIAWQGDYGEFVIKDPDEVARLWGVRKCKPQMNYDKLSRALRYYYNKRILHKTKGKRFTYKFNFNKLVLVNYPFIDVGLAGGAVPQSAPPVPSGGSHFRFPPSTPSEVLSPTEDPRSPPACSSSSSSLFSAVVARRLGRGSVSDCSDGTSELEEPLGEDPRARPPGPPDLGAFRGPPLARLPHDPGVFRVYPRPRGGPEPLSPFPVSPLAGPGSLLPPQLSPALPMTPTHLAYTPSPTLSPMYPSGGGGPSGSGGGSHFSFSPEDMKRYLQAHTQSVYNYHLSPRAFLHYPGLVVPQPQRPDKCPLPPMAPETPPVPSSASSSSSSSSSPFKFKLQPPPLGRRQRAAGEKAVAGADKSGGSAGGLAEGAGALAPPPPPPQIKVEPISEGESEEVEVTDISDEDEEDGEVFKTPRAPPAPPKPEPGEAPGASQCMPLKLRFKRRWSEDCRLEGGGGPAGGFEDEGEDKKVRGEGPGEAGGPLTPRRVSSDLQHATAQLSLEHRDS
Particulars: protein: recombinant; tags: N-terminal GST; dsDNA, one strand shown. The gist of the method:
as §1

A further assay addresses T7, ETV3L (Homo sapiens, UniProt Q6ZN32 1-361).
T7 sequence: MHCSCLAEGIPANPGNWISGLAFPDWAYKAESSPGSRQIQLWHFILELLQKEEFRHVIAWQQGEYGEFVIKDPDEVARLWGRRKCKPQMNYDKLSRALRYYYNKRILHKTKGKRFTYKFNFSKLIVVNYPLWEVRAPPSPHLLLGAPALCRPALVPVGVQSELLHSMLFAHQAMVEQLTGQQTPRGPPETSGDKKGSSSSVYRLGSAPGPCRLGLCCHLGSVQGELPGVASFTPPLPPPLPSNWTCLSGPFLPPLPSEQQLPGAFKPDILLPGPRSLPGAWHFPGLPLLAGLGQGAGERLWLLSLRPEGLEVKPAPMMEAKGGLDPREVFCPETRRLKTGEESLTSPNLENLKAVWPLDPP
Particulars: protein: recombinant; tags: N-terminal GST; dsDNA, one strand shown. The gist of the method:
as §1

The target of a further assay is T8, ETS2 (Homo sapiens, UniProt P15036 1-469).
T8 sequence: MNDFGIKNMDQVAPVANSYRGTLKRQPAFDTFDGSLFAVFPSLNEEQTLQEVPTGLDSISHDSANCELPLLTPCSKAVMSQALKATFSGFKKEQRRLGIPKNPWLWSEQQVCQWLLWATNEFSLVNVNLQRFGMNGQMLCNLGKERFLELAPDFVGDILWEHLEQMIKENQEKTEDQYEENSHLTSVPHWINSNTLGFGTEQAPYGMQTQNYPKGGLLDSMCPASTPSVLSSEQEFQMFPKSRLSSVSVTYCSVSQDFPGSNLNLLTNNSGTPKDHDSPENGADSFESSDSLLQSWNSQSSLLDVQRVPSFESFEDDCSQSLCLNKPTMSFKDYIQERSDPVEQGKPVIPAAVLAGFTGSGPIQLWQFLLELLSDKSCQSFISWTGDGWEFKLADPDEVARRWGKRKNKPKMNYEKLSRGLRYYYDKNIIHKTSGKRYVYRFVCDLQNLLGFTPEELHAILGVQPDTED
Particulars: protein: recombinant; tags: N-terminal GST; dsDNA, one strand shown. The gist of the method: as §1

In another assay the target is T9, SPDEF (Homo sapiens, UniProt O95238 1-335).
T9 sequence: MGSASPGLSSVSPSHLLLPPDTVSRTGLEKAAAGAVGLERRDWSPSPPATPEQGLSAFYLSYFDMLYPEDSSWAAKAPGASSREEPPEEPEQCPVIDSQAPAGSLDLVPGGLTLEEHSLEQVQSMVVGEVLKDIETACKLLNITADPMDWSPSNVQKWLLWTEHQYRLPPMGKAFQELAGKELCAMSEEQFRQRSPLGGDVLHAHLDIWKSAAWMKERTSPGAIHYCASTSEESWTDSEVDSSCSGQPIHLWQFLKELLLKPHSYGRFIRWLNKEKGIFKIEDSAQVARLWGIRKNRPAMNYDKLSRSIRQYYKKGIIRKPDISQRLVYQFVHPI
As to conditions: protein: recombinant; tags: N-terminal GST; dsDNA, one strand shown. The gist of the method: as §1

In another assay the target is T10, ETV7 (Homo sapiens, UniProt Q9Y603 1-341).
T10 sequence: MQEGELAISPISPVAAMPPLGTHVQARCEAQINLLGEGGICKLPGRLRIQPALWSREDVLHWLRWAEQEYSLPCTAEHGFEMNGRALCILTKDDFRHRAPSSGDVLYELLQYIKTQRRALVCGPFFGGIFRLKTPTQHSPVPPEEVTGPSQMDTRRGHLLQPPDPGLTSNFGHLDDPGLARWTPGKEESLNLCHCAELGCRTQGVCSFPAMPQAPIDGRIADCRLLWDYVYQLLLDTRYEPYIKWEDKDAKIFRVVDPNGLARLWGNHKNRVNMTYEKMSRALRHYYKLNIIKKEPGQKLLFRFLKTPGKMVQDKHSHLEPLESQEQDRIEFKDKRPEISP
Particulars: protein: recombinant; tags: N-terminal GST; dsDNA, one strand shown. In outline: as §1

Another assay addresses T11, ELF5 (Homo sapiens, UniProt Q9UKW6-2 1-255).
T11 sequence: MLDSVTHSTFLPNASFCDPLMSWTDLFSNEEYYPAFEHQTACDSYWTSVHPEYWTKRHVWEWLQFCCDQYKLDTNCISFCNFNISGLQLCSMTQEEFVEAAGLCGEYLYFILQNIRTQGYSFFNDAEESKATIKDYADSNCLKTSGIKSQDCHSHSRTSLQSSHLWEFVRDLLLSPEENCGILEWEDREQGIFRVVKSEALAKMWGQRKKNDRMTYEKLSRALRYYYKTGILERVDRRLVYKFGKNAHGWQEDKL
As to conditions: protein: recombinant; tags: N-terminal GST; dsDNA, one strand shown. The gist of the method:
as §1

The target of another assay is T12, ETV3 (Homo sapiens, UniProt P41162-2 1-143).
T12 sequence: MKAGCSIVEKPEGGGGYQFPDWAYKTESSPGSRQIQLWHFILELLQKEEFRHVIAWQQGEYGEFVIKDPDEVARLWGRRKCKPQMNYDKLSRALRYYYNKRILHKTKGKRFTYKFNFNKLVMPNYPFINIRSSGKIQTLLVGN
Particulars: protein: recombinant; tags: N-terminal GST; dsDNA, one strand shown. The gist of the method: as §1

For a further assay, the target named is ETV6 (Homo sapiens, UniProt P41212 1-452). As to conditions: protein: recombinant; tags: N-terminal GST; dsDNA, one strand shown. In outline: as §1
Chain of ETV6 (P41212 whole entry): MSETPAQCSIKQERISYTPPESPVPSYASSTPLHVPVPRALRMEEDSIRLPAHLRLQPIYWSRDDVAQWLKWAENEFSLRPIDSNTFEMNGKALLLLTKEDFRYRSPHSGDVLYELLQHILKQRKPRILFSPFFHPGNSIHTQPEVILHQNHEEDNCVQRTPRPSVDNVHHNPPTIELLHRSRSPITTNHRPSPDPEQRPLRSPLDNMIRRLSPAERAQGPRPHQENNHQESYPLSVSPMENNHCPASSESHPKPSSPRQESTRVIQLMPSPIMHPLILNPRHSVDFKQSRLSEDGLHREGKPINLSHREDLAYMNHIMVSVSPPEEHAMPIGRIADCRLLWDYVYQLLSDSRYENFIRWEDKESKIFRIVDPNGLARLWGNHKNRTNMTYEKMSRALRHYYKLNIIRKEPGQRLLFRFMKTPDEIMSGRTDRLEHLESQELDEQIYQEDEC

Chain of ELF4 (Q99607 whole entry): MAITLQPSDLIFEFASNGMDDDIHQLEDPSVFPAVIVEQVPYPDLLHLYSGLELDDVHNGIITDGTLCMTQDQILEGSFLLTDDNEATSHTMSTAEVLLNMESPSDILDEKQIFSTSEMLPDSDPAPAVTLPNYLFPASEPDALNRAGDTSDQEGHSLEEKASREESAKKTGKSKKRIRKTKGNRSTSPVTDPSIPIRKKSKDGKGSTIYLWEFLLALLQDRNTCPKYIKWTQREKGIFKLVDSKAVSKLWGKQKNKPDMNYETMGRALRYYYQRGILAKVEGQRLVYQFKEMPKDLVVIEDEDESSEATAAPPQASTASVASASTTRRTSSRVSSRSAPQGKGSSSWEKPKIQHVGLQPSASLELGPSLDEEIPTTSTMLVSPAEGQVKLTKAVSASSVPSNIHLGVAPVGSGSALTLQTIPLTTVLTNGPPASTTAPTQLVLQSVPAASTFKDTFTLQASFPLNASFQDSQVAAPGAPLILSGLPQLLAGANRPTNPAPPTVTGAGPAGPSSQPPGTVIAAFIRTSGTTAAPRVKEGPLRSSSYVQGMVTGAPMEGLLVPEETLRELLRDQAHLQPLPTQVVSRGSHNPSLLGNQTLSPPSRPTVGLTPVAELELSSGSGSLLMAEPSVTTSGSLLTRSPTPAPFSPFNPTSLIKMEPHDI
Chain of HSF1 (Q00613 whole entry): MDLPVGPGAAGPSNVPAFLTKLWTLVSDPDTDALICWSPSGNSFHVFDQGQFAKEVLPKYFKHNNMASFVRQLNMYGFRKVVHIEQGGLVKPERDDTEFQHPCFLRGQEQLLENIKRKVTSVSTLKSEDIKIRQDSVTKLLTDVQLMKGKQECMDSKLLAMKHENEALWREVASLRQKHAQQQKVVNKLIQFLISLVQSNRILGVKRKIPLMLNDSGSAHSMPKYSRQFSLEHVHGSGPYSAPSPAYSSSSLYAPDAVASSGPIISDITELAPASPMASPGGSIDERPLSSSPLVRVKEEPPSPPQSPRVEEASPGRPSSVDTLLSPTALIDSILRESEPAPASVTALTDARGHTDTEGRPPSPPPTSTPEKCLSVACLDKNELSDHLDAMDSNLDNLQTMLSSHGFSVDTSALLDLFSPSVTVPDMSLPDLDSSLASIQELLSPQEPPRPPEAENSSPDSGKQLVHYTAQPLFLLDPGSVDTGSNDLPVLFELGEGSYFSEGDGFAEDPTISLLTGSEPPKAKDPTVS
Chain of CRX (O43186 whole entry): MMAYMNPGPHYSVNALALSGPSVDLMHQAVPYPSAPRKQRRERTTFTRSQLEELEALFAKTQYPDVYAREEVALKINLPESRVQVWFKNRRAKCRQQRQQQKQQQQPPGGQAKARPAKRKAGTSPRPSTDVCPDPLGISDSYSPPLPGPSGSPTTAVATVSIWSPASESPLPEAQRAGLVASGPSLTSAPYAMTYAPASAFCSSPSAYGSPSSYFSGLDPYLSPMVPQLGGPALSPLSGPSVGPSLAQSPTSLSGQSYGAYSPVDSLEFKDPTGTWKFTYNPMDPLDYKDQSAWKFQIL
Chain of ETV5 (P41161 whole entry): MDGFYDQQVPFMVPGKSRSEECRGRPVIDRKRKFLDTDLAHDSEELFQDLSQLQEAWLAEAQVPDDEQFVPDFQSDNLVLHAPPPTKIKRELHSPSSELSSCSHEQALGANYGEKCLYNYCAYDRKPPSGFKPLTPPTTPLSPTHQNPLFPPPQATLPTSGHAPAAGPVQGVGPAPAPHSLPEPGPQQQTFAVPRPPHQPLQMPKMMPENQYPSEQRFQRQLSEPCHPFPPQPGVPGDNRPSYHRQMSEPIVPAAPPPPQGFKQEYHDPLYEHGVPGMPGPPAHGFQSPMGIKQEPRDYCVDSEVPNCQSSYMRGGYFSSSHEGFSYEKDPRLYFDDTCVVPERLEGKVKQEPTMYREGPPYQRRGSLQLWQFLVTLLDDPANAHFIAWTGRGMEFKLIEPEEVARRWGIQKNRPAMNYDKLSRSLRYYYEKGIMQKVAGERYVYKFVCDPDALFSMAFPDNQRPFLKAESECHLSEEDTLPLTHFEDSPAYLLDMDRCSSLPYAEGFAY

With CCCGAT, the binding signal in the assay with FEV is 1.27 fold enrichment (6-mer frequency, TF over GST control); with ETV5, 1.2 fold enrichment (6-mer frequency, TF over GST control); with HSF1 it was 1.38 fold enrichment (6-mer frequency, TF over GST control); with SPIC it was 1.29 fold enrichment (6-mer frequency, TF over GST control); with ELF4, 1.23 fold enrichment (6-mer frequency, TF over GST control); with ELK4, 1.11 fold enrichment (6-mer frequency, TF over GST control). Moreover, the binding signal was 1.02 fold enrichment (6-mer frequency, TF over GST control) with ETV2; 1.2 fold enrichment (6-mer frequency, TF over GST control) in the assay with ELF3; 1.37 fold enrichment (6-mer frequency, TF over GST control) with CRX; 1.08 fold enrichment (6-mer frequency, TF over GST control) in the assay with ETV1; 1.22 fold enrichment (6-mer frequency, TF over GST control) with ERF; 1.14 fold enrichment (6-mer frequency, TF over GST control) in the assay with ETV3L. Besides, the binding signal with ETS2 was 1.23 fold enrichment (6-mer frequency, TF over GST control); in the assay with SPDEF it was 1.11 fold enrichment (6-mer frequency, TF over GST control); with ETV7, 1.24 fold enrichment (6-mer frequency, TF over GST control); in the assay with ELF5, 1.24 fold enrichment (6-mer frequency, TF over GST control); with ETV3, 1.21 fold enrichment (6-mer frequency, TF over GST control); with ETV6 it was 1.06 fold enrichment (6-mer frequency, TF over GST control).

The values above are taken from paper PMC7862700, “An all-to-all approach to the identification of sequence-specific readers for epigenetic DNA modifications on cytosine”.
